The structures appear in SMILES notation. Compounds without any hit were thinned out: in the full panel of roughly 83,000, 20% have a hit.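 How to read the values: 0–100, growth inhibition (40 = 60% inhibited); 0, no net growth; -100 to 0, cell death (-40 = 40% of starting cells died; -100 = all dead).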 Unmarked numbers belong to inactive results. Active and inactive are the calls of the source. The calls were made as follows: active = growth percent below 10; inactive = the rest.

Some test systems named below: SR leukemia; RPMI-8226 leukemia; OVCAR-8 ovarian; OVCAR-5 ovarian; OVCAR-4 ovarian; SK-OV-3 ovarian; OVCAR-3 ovarian; NCI/ADR-RES ovarian; T-47D breast; BT-549 breast; MDA-MB-435 melanoma; SW-620 colon; MCF7 breast; HCT-116 colon; HCC-2998 colon; KM12 colon; IGROV1 ovarian; HS 578T breast.
Assay in all cases: NCI-60 one-dose screen, 48 h (100 = growth as untreated, 0 = no growth, -100 = all killed)
What all share (settings): 10 µM unless noted

For `CC1(C)NC(=S)NC1=O`, the growth in the experiment on SR leukemia is 93.1%; in the experiment on RPMI-8226 leukemia, 101%; in the experiment with OVCAR-8 ovarian it was 106%; in the experiment on OVCAR-5 ovarian, 108%; with OVCAR-4 ovarian, 103%; in the experiment on SK-OV-3 ovarian it was 98.6%. For the same compound, the growth in the experiment on OVCAR-3 ovarian was 112%; with NCI/ADR-RES ovarian, 104%; with T-47D breast, 91.6%; in the experiment on BT-549 breast it was 103%; in the experiment on MDA-MB-435 melanoma it was 110%; with SW-620 colon, 96.9%. For the same compound, the growth was 99.2% in the experiment on MCF7 breast, 102% in the experiment on HCT-116 colon, 112% with HCC-2998 colon and 108% in the experiment on KM12 colon.

Turning to `Cc1ccc(NCc2cn(-c3ccc(C(=O)O)cc3)nc2-c2ccc(C(=O)O)cc2)cc1`, the growth was 103% in the experiment with SR leukemia; 109% in the experiment with RPMI-8226 leukemia; 97.8% with OVCAR-8 ovarian; 106% with OVCAR-5 ovarian; 102% with SK-OV-3 ovarian; 107% with IGROV1 ovarian. For the same compound, the growth with OVCAR-3 ovarian was 101%; in the experiment with HS 578T breast, 101%; with NCI/ADR-RES ovarian it was 102%; with T-47D breast, 98.6%; with BT-549 breast, 108%; with MDA-MB-435 melanoma, 107%. Besides, the growth in the experiment on SW-620 colon was 110%; in the experiment on MCF7 breast, 93.6%; with HCT-116 colon, 100%; in the experiment on KM12 colon it was 93.9%.

As to `CCCCN(CCCC)CCCNc1c2c(nc3ccc(Cl)cc13)CCCC2`, the growth in the experiment with SR leukemia was 75.8%; in the experiment on RPMI-8226 leukemia, 102%; with OVCAR-8 ovarian, 102%; with OVCAR-5 ovarian it was 84%; in the experiment with SK-OV-3 ovarian, 105%; in the experiment on IGROV1 ovarian, 79.5%. The growth in the experiment on OVCAR-3 ovarian is 88.9%; in the experiment on HS 578T breast, 104%; in the experiment on NCI/ADR-RES ovarian, 94.4%; with T-47D breast, 95.7%; in the experiment with BT-549 breast, 108%; with MDA-MB-435 melanoma it was 103%. The growth in the experiment on SW-620 colon is 82.3%; with MCF7 breast it was 89.6%; with HCT-116 colon it was 57.6%; with HCC-2998 colon, 82.8%; in the experiment on KM12 colon, 99.7%.

With `C=C(C)C(C(=O)OCC)(C(=O)OCC)C(C)C`, the growth with SR leukemia was 120%; in the experiment with RPMI-8226 leukemia, 99.4%; in the experiment on OVCAR-8 ovarian, 108%; in the experiment on OVCAR-5 ovarian, 94.7%; in the experiment on OVCAR-4 ovarian, 98.5%; with SK-OV-3 ovarian, 107%. In addition, the growth in the experiment with OVCAR-3 ovarian was 116%; in the experiment with NCI/ADR-RES ovarian, 116%; in the experiment on T-47D breast it was 124%; with BT-549 breast it was 115%; in the experiment with SW-620 colon it was 107%; in the experiment with MCF7 breast, 97.4%. The results for the growth with HCT-116 colon, with HCC-2998 colon and in the experiment with KM12 colon were 109%, 119% and 106%, respectively.

As to `CCC(C)(C)c1ccc(OCCCCCCN2CCN(c3ccc(C)c(Cl)c3)CC2)cc1`, the growth in the experiment with SR leukemia is 71.8%; in the experiment on RPMI-8226 leukemia it was 59.7%; with OVCAR-8 ovarian, 98.7%; in the experiment with OVCAR-5 ovarian it was 97.6%; in the experiment on OVCAR-4 ovarian, 74.5%; in the experiment on SK-OV-3 ovarian, 98%. Besides, the growth with OVCAR-3 ovarian was 58.3%; in the experiment on NCI/ADR-RES ovarian, 85%; in the experiment on T-47D breast, 66.1%; with BT-549 breast it was 79.5%; in the experiment with MDA-MB-435 melanoma, 97.3%; with HCT-116 colon it was 62.3%. Also, the growth was 83.5% in the experiment with HCC-2998 colon and 79.3% in the experiment with KM12 colon.

`Cc1c([C@H](C(Cl)Cl)[C@H](O)[C@H]2C[C@H](C)C(=O)O2)ccc2c1C(=O)[C@H]1[C@H]2C[C@@H](Br)[C@@]23O[C@@H](CO[C@H]2O)CC13C` (stereo not given in full): the growth with SR leukemia is 11.9%; with RPMI-8226 leukemia it was 26.7%; in the experiment with OVCAR-8 ovarian, 5.88% (active); in the experiment on OVCAR-5 ovarian, 55.6%; in the experiment on OVCAR-4 ovarian, 38.6%; in the experiment on IGROV1 ovarian, 36.5%. The growth is -56.5% (active) in the experiment on OVCAR-3 ovarian; -23.2% (active) in the experiment with HS 578T breast; 30.8% in the experiment on NCI/ADR-RES ovarian; 37.6% in the experiment on BT-549 breast; -40% (active) with MDA-MB-435 melanoma; 14.6% in the experiment on SW-620 colon. In addition, the growth with HCT-116 colon was 15.1%; with HCC-2998 colon, 8.99% (active); in the experiment on KM12 colon, 2.99% (active).

Turning to `COc1ccc(/C(=C(\c2ccccc2)[N+](=O)[O-])c2ccc(OCCN3CCCC3)cc2)cc1`, the growth in the experiment with SR leukemia is 21.8%; in the experiment with RPMI-8226 leukemia, 37%; in the experiment with OVCAR-8 ovarian, 92.6%; in the experiment with OVCAR-5 ovarian it was 75.3%; in the experiment with OVCAR-4 ovarian, 81.8%; in the experiment with SK-OV-3 ovarian, 99%. Further, the growth is 100% in the experiment on OVCAR-3 ovarian; 84.3% in the experiment with NCI/ADR-RES ovarian; 51.5% with T-47D breast; 74.2% in the experiment on BT-549 breast; 48.2% with MDA-MB-435 melanoma; 37.4% with MCF7 breast. Also, the growth was 44.5% in the experiment with HCT-116 colon, 80.8% in the experiment with HCC-2998 colon and 54.1% in the experiment on KM12 colon.

In the case of `COc1cc2ncnc(-n3ncc4cc(NC(=O)Nc5ccc(Cl)c(C)c5)ccc43)c2cc1OC`, the growth is 71.5% in the experiment with SR leukemia; 96.8% in the experiment on RPMI-8226 leukemia; 110% with OVCAR-8 ovarian; 109% in the experiment with OVCAR-5 ovarian; 119% in the experiment with SK-OV-3 ovarian; 96.2% in the experiment with IGROV1 ovarian. The growth with OVCAR-3 ovarian is 107%; in the experiment with HS 578T breast it was 75.9%; with NCI/ADR-RES ovarian it was 98.7%; with T-47D breast it was 72%; in the experiment with BT-549 breast, 89.7%; in the experiment with MDA-MB-435 melanoma it was 93.8%. The growth in the experiment with SW-620 colon was 120%; in the experiment on MCF7 breast, 72.7%; in the experiment with HCT-116 colon, 81.5%; in the experiment with HCC-2998 colon, 100%; in the experiment with KM12 colon, 25.8%.

Turning to `C[C@]12C=CC(=O)C=C1[C@@H](F)C[C@@H]1[C@@H]2[C@@H](O)C[C@@]2(C)[C@H]1CC[C@]2(O)C(=O)CO`, the growth is 106% with SR leukemia; 72.7% in the experiment with RPMI-8226 leukemia; 83.9% with OVCAR-8 ovarian; 77.2% in the experiment with OVCAR-5 ovarian; 106% with OVCAR-4 ovarian; 71.3% with SK-OV-3 ovarian. The growth was 96.3% with OVCAR-3 ovarian; 91.5% with NCI/ADR-RES ovarian; 99.4% in the experiment with T-47D breast; 78.5% in the experiment with BT-549 breast; 103% in the experiment with MDA-MB-435 melanoma; 87.4% in the experiment on MCF7 breast. The growth is 105% in the experiment on HCT-116 colon, 105% in the experiment on HCC-2998 colon and 100% in the experiment with KM12 colon.

The record behind these values is PubChem BioAssay (NCI).
